Screens as filed in PubChem.
Most compounds without a hit are left out; they make up all but 4.1% or so of the library.
hgDAF12 agonist: activates the H. glycines DAF-12 receptor ligand-binding domain; HEK293 GAL4-hgDAF12 UAS-luciferase reporter, agonist luminescence; normalized to butyrate control; activation, % at 6.8 µM; 370,000 tested, 1.8% active; AID 687014;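 active means activation above a cutoff set at the mean of all screened compounds plus 3 SD, cut at about 10% in these data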;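 further: 0% = DMSO wells and 100% = sodium butyrate wells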
DAX1 inh-1: blocks DAX1 repression of SF-1 activated StAR promoter; inhibition, % at 6.8 µM; HEK293T StAR-luciferase reporter, SF-1/DAX-1 repression relief; 370,000 tested, 1.1% active; AID 652010;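 active means inhibition above the mean over all tested compounds plus 3 SD, cut at about 3.6% in these data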;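 further: 0% = DAX-1 cells with DMSO and 100% = cells lacking DAX-1 with DMSO; higher inhibition means more luminescence from relief of DAX-1 repression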
DAX1 inh-2: inhibits human nuclear receptor DAX1 | AID 504766 | P51843 | 340,000 tested, 0.99% active | inhibition, % at 6.75 µM | HEK293 Gal4-DAX1 luciferase reporter, luminescence;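 active means inhibition above the mean over all tested compounds plus 3 SD, cut at about 4.2% in these data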;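 further: 0% = DAX1-transfected cells with DMSO and 100% = empty-vector control cells with DMSO; inhibition shows as a rise in luminescence from relieved DAX1 repression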
Target sequence (P51843 207-470 limits assumed): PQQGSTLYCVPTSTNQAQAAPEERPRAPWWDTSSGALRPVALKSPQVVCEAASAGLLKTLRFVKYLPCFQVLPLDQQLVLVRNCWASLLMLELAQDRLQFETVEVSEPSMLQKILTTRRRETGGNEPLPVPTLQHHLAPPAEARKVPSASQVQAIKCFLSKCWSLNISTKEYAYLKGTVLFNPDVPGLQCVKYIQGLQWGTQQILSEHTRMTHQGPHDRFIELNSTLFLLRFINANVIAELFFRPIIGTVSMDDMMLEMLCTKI
ssDAF12 agonist: activators of S. stercoralis DAF-12 nuclear receptor. 370,000 tested, 1% active. AID 652126. activation, % at 6.8 µM. HEK293 ssDAF-12/GRIP1 lit1-tk-luc reporter, luminescence; % of 3 µM dafachronic acid response;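 active means activation above the mean over all tested compounds plus 3 SD, cut at about 0.9% in these data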;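 further: 0% = DMSO-only wells and 100% = 3 µM delta7-dafachronic acid wells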
PolyA inh: blocks polyadenylation in yeast reporter cells. S. cerevisiae SKY197-pL101 polyadenylation reporter, beta-gal luminescence; efflux-impaired pdr1/pdr3 knockout yeast; score 100 = 6 SD above DMSO. activity score, % at 12 µM. 300,000 tested, 0.02% active;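 active means lowest replicate activity score at least 50, where 100 means six control SD above control mean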;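 further: yeast exposed to compound for 9 h at 30 °C; higher score means more reporter readthrough which indicates perturbed polyadenylation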
hcDAF12 agonist: activators of H. contortus DAF-12 nuclear receptor. HEK293 hcDAF-12 lit1-tk-luc reporter, luminescence; 0% DMSO, 100% Δ7-dafachronic acid. activation, % at 6.8 µM. 370,000 tested, 1.4% active. AID 652067;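 active means activation above the mean of all tested compounds plus 3 SD, cut at about 5.5% in these data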;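 further: 100% = response to 3 µM Δ7-dafachronic acid high control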
DAX1 inh confirm: confirmation of human DAX1 (NR0B1) inhibitors. AID 652134. inhibition, % at 6.8 µM. HEK293T StAR-promoter luciferase reporter, SF-1/DAX-1 repression. shares compounds with DAX1 inh-1. 2,400 tested, 87% active;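 active means inhibition above the average of every tested compound plus 3 SD, cut at about 3.8% in these data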;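 further: 0% = DAX-1 cells with DMSO and 100% = no DAX-1 control cells with DMSO; active compounds raise luminescence by relieving repression of the StAR reporter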
Target sequence (P51843 whole entry, looked up): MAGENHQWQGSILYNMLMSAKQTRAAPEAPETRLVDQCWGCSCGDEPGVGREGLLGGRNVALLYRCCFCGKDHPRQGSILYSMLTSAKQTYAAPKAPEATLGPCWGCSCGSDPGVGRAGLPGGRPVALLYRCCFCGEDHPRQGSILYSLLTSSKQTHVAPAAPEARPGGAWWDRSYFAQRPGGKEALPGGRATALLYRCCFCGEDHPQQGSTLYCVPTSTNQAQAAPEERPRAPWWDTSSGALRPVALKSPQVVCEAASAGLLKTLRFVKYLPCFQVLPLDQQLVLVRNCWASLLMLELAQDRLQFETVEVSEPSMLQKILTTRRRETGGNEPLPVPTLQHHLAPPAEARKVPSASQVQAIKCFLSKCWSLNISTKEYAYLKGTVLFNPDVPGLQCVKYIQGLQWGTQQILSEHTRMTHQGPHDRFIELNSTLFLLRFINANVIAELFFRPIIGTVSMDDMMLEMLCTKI
SF1 AF2mut Luc: counter-screen for DAX1 inhibitors: nonselective inhibitors with SF-1 AF2 mutant; AID 652136; 2,400 tested, 78% active; HEK293 StAR-luciferase, luminescence; shares compounds with DAX1 inh-1; inhibition, % at 6.8 µM;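 active means inhibition above the mean of all tested compounds plus 3 SD, cut at about 3% in these data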;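 further: 0% = DAX-1 transfected cells with DMSO and 100% = cells without DAX-1 with DMSO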
Starred values were filed as active, the others as inactive; . = not tested or not shown.

SMILES | hgDAF12 agonist | DAX1 inh-1 | DAX1 inh-2 | ssDAF12 agonist | PolyA inh | hcDAF12 agonist | DAX1 inh confirm | SF1 AF2mut Luc
O=C(Cc1ccc(Cl)cc1Cl)NCc1cccnc1 | 1 | 0 | 0 | -1 | -2 | 1 | . | .
CC(C)(C)c1csc(NC(=O)C2COc3ccccc3O2)n1 (stereo not given) | 10 | 5.0* | 1 | -1 | -8 | 1 | 2 | 3
C=CCN(CC#CC(=C)C)CC1CC1 | 3 | -1 | . | 0 | . | -2 | . | .
CCOC(=O)Cn1cnc(-c2ccc([N+](=O)[O-])cc2)c1 | 6 | 2 | 2 | 0 | -2 | 2 | . | .
Cc1ccc(NC(=O)OC2CC3CC2[C@H]2CCCCN2[C@H]3C)cc1 (stereo not given in full) | 4 | -1 | . | 0 | . | -2 | . | .
COC(=O)[C@@]12CCCCC3=C1N(CCC3)C(=O)[C@H]2CC(=O)NCCC(C)C | -1 | -1 | . | -1 | . | -2 | . | .
COc1ccc(-c2cc3nc4n(c(=O)c3s2)CCC4)cc1 | 7 | 6.6* | -5 | 0 | 0 | 5 | 7.3* | -1
COc1ccc(NC(=O)C(=O)NCC2CCCN2S(=O)(=O)c2ccc(C)cc2)cc1 (stereo not given) | -6 | 6.4* | 0 | -1 | -9 | -1 | 13* | -8
Cc1ccc(C(=O)Nc2ncc([N+](=O)[O-])s2)cc1 | -8 | -1 | -6 | -2 | -11 | -3 | . | .
Cc1ccc(NC(=O)c2ccc3snnc3c2)cc1C | 7 | 6.5* | 1 | 0 | -21 | 3 | 9.4* | 0
Oc1c(C2=NCCNC(C(F)(F)F)=C2)ccc2ccccc12 | 19* | 4.7* | 2 | 1 | -4 | 3 | 6.5* | 4.6*
Cc1nc2cc(NC(=O)c3ccco3)ccc2n1C | 12* | 7.7* | 0 | 0 | -12 | 2 | 11* | 7.4*
COc1ccc(C2=NN(S(C)(=O)=O)C(c3cccs3)C2)cc1 (stereo not given) | 5 | 3 | 1 | 0 | -10 | 1 | . | .
C[C@@H]1CN([C@H](C)CO)C(=O)CCCn2nncc2CO[C@@H]1CN(C)S(=O)(=O)c1ccc2c(c1)OCCCO2 | 3 | 4.8* | 1 | -1 | . | 2 | 2 | 2
COc1ccc(OC)c(NC(=O)COC(=O)CNC(=O)c2ccc(OC)c(OC)c2)c1 | 3 | 0 | 0 | -1 | 0 | -1 | . | .
CC1(C)CC(=O)c2cnc3c(C#N)cnn3c2C1 | 0 | 0 | 1 | -1 | 14 | -1 | . | .
CC(C)c1ccc(S(=O)(=O)N2CCC(C(=O)N3CCC3)CC2)cc1 | -3 | -1 | -1 | -1 | 16 | -1 | . | .
CC(=O)CC[C@H]1CC[C@]2(CCCN(C(=O)c3ccccc3)C2)O1 | 1 | 0 | . | -1 | . | 0 | . | .
O=C(CSc1nnc(SCc2ccccc2)s1)N/N=C/c1c[nH]c2ccccc12 | 1 | -1 | 1 | -2 | -11 | -1 | . | .
CC(=O)NC(CC(=O)N1CCN(C(C)=O)CC1)c1ccccc1 (stereo not given) | 1 | 5.3* | 0 | -1 | 1 | 0 | 3 | 0
O=C1c2ccccc2C(=O)N1CCCCON1C(=O)c2ccccc2C1=O | 3 | 1 | 0 | -2 | -1 | -1 | . | .
C=CCN1[C@@H](CC(C)C)COc2cc(F)ccc2S1(=O)=O | -2 | 1 | . | -1 | . | 2 | . | .
O=C(CSc1nnc(-c2ccccc2F)o1)N1CCNC1=O | 10 | 7.7* | 1 | 0 | . | 5 | 11* | 6.8*
NC(=Nc1cccc(F)c1)NC(=O)OCc1ccccc1 | 7 | 5.2* | . | 0 | . | 0 | 5.2* | 3.6*
CCCCN1C(=O)C(=O)N(CC(=O)N2CCN(c3ccccc3)CC2)C1=O | 4 | 2 | 0 | 0 | 7 | -1 | . | .
SMILES | hgDAF12 agonist | DAX1 inh-1 | DAX1 inh-2 | ssDAF12 agonist | PolyA inh | hcDAF12 agonist | DAX1 inh confirm | SF1 AF2mut Luc
COc1ccc(C(CNC(=O)c2cccc(NS(=O)(=O)c3ccccc3)c2)N(C)C)cc1 (stereo not given) | 3 | 4 | 1 | 0 | 6 | 1 | . | .
CC(=O)c1ccc(-c2c(CCO)sc3ccccc23)cc1 | 8 | 5.7* | . | -1 | . | 2 | 3 | 3.0*
Cc1nc(NC(=O)CSC2=NCCS2)sc1C(=O)N(C)C | 3 | 12* | 0 | -1 | -7 | 2 | 11* | 4.5*
CCOc1cccc(/C=N\NC(=O)c2cnccn2)c1O | 0 | 0 | . | 0 | . | 3 | . | .
COc1ccc(/C=N/Nc2nncc3ccccc23)cc1 | 17* | 6.4* | -2 | 1.9* | -9 | 11* | 14* | 2
COc1ccc(Cn2cc(CN3CC(N4CCN(C5CCN(C)CC5)CC4)CS3(=O)=O)nn2)cc1 (stereo not given) | -1 | 7.6* | . | -1 | . | 0 | 2 | -1
Cc1cc(-c2n[nH]c(=S)n2N=Cc2c3ccccc3cc3ccccc23)n[nH]1 | 3 | -1 | . | -1 | . | 0 | . | .
CCOC(=O)C1CCN(C(=O)c2cc3cc4ccc(C)cc4nc3o2)CC1 | 7 | 7.5* | 0 | 0 | 12 | 2 | 8.0* | 4.9*
CCc1ccc(NC(=O)C(=O)c2ccccc2NC(C)=O)cc1 | 10 | 9.1* | 3 | 0 | . | 4 | 12* | 7.0*
CC1(C)CC(=O)C=C(c2ccc(-c3ccc4[nH]ccc4c3)cc2)C1=O | 7 | 5.3* | -1 | 0 | . | 4 | 12* | 0
O=C(Nc1ncc(Cc2ccccc2)s1)C1CCCO1 (stereo not given) | 13* | 8.3* | 0 | 1 | 21 | 4 | 11* | 4.8*
C(=N\Nc1nc(-c2ccccc2)cs1)/c1ccncc1 | 0 | 1 | 2 | -1 | 12 | 0 | . | .
COCCNC(=O)/C(C#N)=C/c1ccc(SC)cc1 | 4 | 0 | . | -1 | 6 | -2 | . | .
COc1ccc(CN2CCN(S(=O)(=O)c3ccc(F)cc3)CC2)cc1OC | 0 | 0 | -1 | -2 | 9 | -2 | . | .
COc1cccc(CN(C)[C@H]2C[C@H]3c4[nH]c5ccccc5c4CCN3C[C@H]2[C@H](C)O)c1OC | 1 | 1 | . | -1 | . | -1 | . | .
